From PubChem BioAssay (NCATS)
Records with an inconclusive call do not appear. Calls of active or inactive are those of the source. Unless noted, the call rests on the fitted dose curve; in most records, active means well fitted cell-killing curve with a large enough effect; inconclusive means small, poorly fitted or top-dose-only effect, or effect the other way; inactive means no such curve, though single readings can be large or run the other way.

Legend:
[1] = Quantitative High-Throughput drug screen in 47 multiple myeloma cell lines against the NCATS MIPE library collection: KMS28PE_JCRB cell viability assay (AID 1918983); further: nearly all actives have a fitted effect of over 35% in size
Procedure, shortened: (§1)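 MIPE 4.0 approved/investigational drugs; 500 cells/well; 48 h 37 °C humidified 5% CO2; CTG luminescence readout; DMSO = 100%, media = 0% viability.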

[2] = Quantitative High-Throughput drug screen in 47 multiple myeloma cell lines against the NCATS MIPE library collection: L363_DSMZ cell viability assay (AID 1918984); further: nearly all actives have a fitted effect of over 40% in size
Procedure, shortened: as §1

[3] = Quantitative High-Throughput drug screen in 47 multiple myeloma cell lines against the NCATS MIPE library collection: KMS34_JCRB cell viability assay (AID 1918985); further: nearly all actives have a fitted effect of over 40% in size
Procedure, shortened: as §1

[4] = Quantitative High-Throughput drug screen in 47 multiple myeloma cell lines against the NCATS MIPE library collection: OCIMY7_PLB cell viability assay (AID 1918987); further: nearly all actives have a fitted effect of over 65% in size
Procedure, shortened: as §1

[5] = Quantitative High-Throughput drug screen in 47 multiple myeloma cell lines against the NCATS MIPE library collection: OCIMY5_PLB cell viability assay (AID 1918988); further: nearly all actives have a fitted effect of over 65% in size
Procedure, shortened: as §1

[6] = Quantitative High-Throughput drug screen in 47 multiple myeloma cell lines against the NCATS MIPE library collection: OPM1_PLB cell viability assay (AID 1918989); further: nearly all actives have a fitted effect of over 40% in size
Procedure, shortened: as §1

[7] = Quantitative High-Throughput drug screen in 47 multiple myeloma cell lines against the NCATS MIPE library collection: XG6_PLB cell viability assay (AID 1919865); further: nearly all actives have a fitted effect of over 40% in size
Procedure, shortened: as §1

[8] = Quantitative High-Throughput drug screen in 47 multiple myeloma cell lines against the NCATS MIPE library collection: XG1_PLB cell viability assay (AID 1919866); further: nearly all actives have a fitted effect of over 35% in size
Procedure, shortened: as §1

[9] = Quantitative High-Throughput drug screen in 47 multiple myeloma cell lines against the NCATS MIPE library collection: VP6_DJ cell viability assay (AID 1919867); further: nearly all actives have a fitted effect of over 40% in size
Procedure, shortened: as §1

[10] = Quantitative High-Throughput drug screen in 47 multiple myeloma cell lines against the NCATS MIPE library collection: PE2_PLB cell viability assay (AID 1919869); further: nearly all actives have a fitted effect of over 35% in size
Procedure, shortened: as §1

[11] = Quantitative High-Throughput drug screen in 47 multiple myeloma cell lines against the NCATS MIPE library collection: PCM6_Riken cell viability assay (AID 1919870); further: nearly all actives have a fitted effect of over 30% in size
Procedure, shortened: as §1

[12] = Quantitative High-Throughput drug screen in 47 multiple myeloma cell lines against the NCATS MIPE library collection: RPMI8226_ATCC cell viability assay (AID 1919871); further: nearly all actives have a fitted effect of over 30% in size
Procedure, shortened: as §1

[13] = Quantitative High-Throughput drug screen in 47 multiple myeloma cell lines against the NCATS MIPE library collection: OPM2_DSMZ cell viability assay (AID 1919872); further: nearly all actives have a fitted effect of over 30% in size
Procedure, shortened: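 CellTiter-Glo ATP luminescence gave viability after 48 h compound treatment at 37C of 500 multiple myeloma cells per well. Normalisation used DMSO-only wells as 100% and media-only wells as 0% viability; primary qHTS of approved and investigational drugs.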

[14] = Quantitative High-Throughput drug screen in 47 multiple myeloma cell lines against the NCATS MIPE library collection: KMS11_JCRBsus cell viability assay (AID 1919873); further: nearly all actives have a fitted effect of over 50% in size
Procedure, shortened: as §1

[15] = qHTS for identification of novel therapeutic agents for treatment of microphthalmiaassociated transcription factor (MiT) renal cell carcinoma (RCC) (AID 1963991; calls by dose curve); conditions: CellTiter-Glo, 48 h; for z-score: stronger effect = lower value
Procedure, shortened: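 Three TFE3-fusion RCC cell lines (UOK109, UOK124, UOK145), 500 cells/well, were exposed to the 1912-compound MIPE 4.0 library for 48 hours at 37 C. Viability was read by CellTiter-Glo luminescence, normalised to DMSO (100%) and empty wells (0%), with 11-concentration curve fits.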

[16] = Quantitative High-Throughput drug screen in 47 multiple myeloma cell lines against the NCATS MIPE library collection: U266_ATCC cell viability assay (AID 1919864); further: nearly all actives have a fitted effect of over 35% in size
Procedure, shortened: as §1

[17] = qHTS drug screen for cell cycle checkpoint inhibitors in PARPi-resistant BRCA-mutant ovarian cancer cell lines. (AID 1963452; calls by dose curve); conditions: PEO1/OlaR viability, CellTiter-Glo luminescence, 96 h; for Z-AUC: stronger effect = lower value
Procedure, shortened: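 PEO1, PEO4 and PEO1/OlaR ovarian cancer cells, 600 per well, exposed 96 h at 37C to a dilution series. Viability read by CellTiter-Glo luminescence, normalized to DMSO and empty wells; activity summarized as Z-AUC.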

[18] = Quantitative High-Throughput drug screen in 47 multiple myeloma cell lines against the NCATS MIPE library collection: SKMM1_PLB cell viability assay (AID 1919863); conditions: SKMM1 myeloma viability, CellTiter-Glo ATP, 48 h; viability: stronger effect = lower value; further: nearly all actives have a fitted effect of over 35% in size
Procedure, shortened: as §1

[19] = Quantitative High-Throughput drug screen in 47 multiple myeloma cell lines against the NCATS MIPE library collection: UTMC2_PLB cell viability assay (AID 1919868); conditions: CellTiter-Glo ATP luminescence, 48 h; viability (% of DMSO control): at 45.8 µM (top of the series) unless noted; further: nearly all actives have a fitted effect of over 55% in size
Procedure, shortened: as §1

[20] = Quantitative High-Throughput drug screen in 47 multiple myeloma cell lines against the NCATS MIPE library collection: KMS28BM_JCRB cell viability assay (AID 1919874); further: nearly all actives have a fitted effect of over 35% in size
Procedure, shortened: as §1

[21] = TFE3-RCC UOK109 viability, measured here: UOK109 Z-AUC
[22] = TFE3-RCC viability, measured here: UOK124 Z-AUC
[23] = TFE3-RCC viability, measured here: UOK145 Z-AUC
[24] = measured here: PEO1 parental Z-AUC
Potency means the concentration at half of the fitted maximal effect.

## CCOc1ccccc1OCCNC(C)Cc1ccc(OC)c(S(N)(=O)=O)c1 (configuration not stated)
[1]
  Potency: inactive
[2]
  Potency: inactive
[3]
  Potency: inactive
[4]
  Potency: inactive
[5]
  Potency: inactive
[6]
  Potency: inactive
[7]
  Potency: inactive
[8]
  Potency: inactive
[9]
  Potency: inactive
[10]
  Potency: inactive
[11]
  Potency: inactive
[12]
  Potency: inactive
[13]
  Potency: inactive
[14]
  Potency: inactive
[15]; [21]
  z-score: -0.0547
[15]; [22]
  z-score: 0.341
[15]; [23]
  z-score: 2.03

## O=C(Nc1cn[nH]c1-c1nc2ccc(CN3CCOCC3)cc2[nH]1)NC1CC1
[1]
  Potency: 7430 nM (active)
[2]
  Potency: 2640 nM (active)
[3]
  Potency: 418 nM (active)
[4]
  Potency: 332 nM (active)
[5]
  Potency: 4180 nM (active)
[16]
  Potency: 2350 nM (active)
[7]
  Potency: 743 nM (active)
[8]
  Potency: 148 nM (active)
[9]
  Potency: 2960 nM (active)
[10]
  Potency: 935 nM (active)
[12]
  Potency: 10500 nM (active)
[13]
  Potency: 4690 nM (active)
[14]
  Potency: 1320 nM (active)
[17]
  Potency: 871 nM (active)
[17]; [24]
  Z-AUC: -1.15
[17]; measured here: PEO4 Z-AUC
  Z-AUC: -1.9

## CN1CCN(Cc2ccc(NC(=O)Nc3ccc(Oc4cc(NC(=O)C5CC5)ncn4)cc3)cc2C(F)(F)F)CC1
[1]
  Potency: 372 nM (active)
[2]
  Potency: inactive
[3]
  Potency: 332 nM (active)
[4]
  Potency: 526 nM (active)
[5]
  Potency: 332 nM (active)
[18]
  Potency: 332 nM (active)
[16]
  Potency: 418 nM (active)
[7]
  Potency: 148 nM (active)
[8]
  Potency: 187 nM (active)
[9]
  Potency: 93.5 nM (active)
[19]
  Potency: 132 nM (active)
[10]
  Potency: 148 nM (active)
[11]
  Potency: 105 nM (active)
[12]
  Potency: 418 nM (active)
[13]
  Potency: 526 nM (active)
[17]
  Z-AUC: -1.5 (inactive)
[17]; [24]
  Z-AUC: -2.15
[17]; measured here: PEO4 Z-AUC
  Z-AUC: -1.93

## CCc1c2c(nc3ccc(O)cc13)-c1cc3c(c(=O)n1C2)COC(=O)[C@]3(O)CC
[1]
  Potency: 166 nM (active)
[2]
  Potency: 590 nM (active)
[3]
  Potency: 264 nM (active)
[4]
  Potency: 1 nM (active)
[5]
  Potency: 1180 nM (active)
[18]
  Potency: 469 nM (active)
[16]
  Potency: 743 nM (active)
[9]
  Potency: 662 nM (active)
[10]
  Potency: 148 nM (active)
[12]
  Potency: 1320 nM (active)
[13]
  Potency: 1180 nM (active)
[14]
  Potency: 662 nM (active)
[20]
  Potency: 74.3 nM (active)
[17]
  Potency: 6.2 nM (active)
[17]; [24]
  Z-AUC: -3.8
[17]; measured here: PEO4 Z-AUC
  Z-AUC: -3.13
[15]; TFE3-RCC UOK109 viability, active = Z-AUC below -0.8 in all three lines
  Potency: 469 nM (active)
[15]; [21]
  z-score: -1.63
[15]; [22]
  z-score: -2.08
[15]; [23]
  z-score: -2.56

## CC1(C)CC(=O)c2c(C(F)(F)F)nn(-c3ccc(C(N)=O)c(NC4CCC(OC(=O)CN)CC4)c3)c2C1 (configuration not stated)
[1]
  Potency: 235 nM (active)
[2]
  Potency: 83.3 nM (active)
[3]
  Potency: 166 nM (active)
[4]
  Potency: 83.3 nM (active)
[5]
  Potency: 187 nM (active)
[6]
  Potency: 166 nM (active)
[16]
  Potency: 166 nM (active)
[7]
  Potency: 296 nM (active)
[8]
  Potency: 83.3 nM (active)
[9]
  Potency: 166 nM (active)
[19]
  Potency: 209 nM (active)
[10]
  Potency: 209 nM (active)
[11]
  Potency: 74.3 nM (active)
[13]
  Potency: 296 nM (active)
[20]
  Potency: 187 nM (active)
[17]
  Z-AUC: -1.29 (inactive)
[17]; [24]
  Z-AUC: -0.877
[17]; measured here: PEO4 Z-AUC
  Z-AUC: -0.312

## CNC(=O)c1c(F)cccc1Nc1nc(Nc2cc3c(cc2OC)CCN3C(=O)CN(C)C)nc2[nH]ccc12
[1]
  Potency: 132 nM (active)
[2]
  Potency: inactive
[3]
  Potency: 8330 nM (active)
[5]
  Potency: 1660 nM (active)
[6]
  Potency: 7430 nM (active)
[18]
  Potency: 10500 nM (active)
[7]
  Potency: 2350 nM (active)
[8]
  Potency: 2350 nM (active)
[9]
  Potency: 105 nM (active)
[10]
  Potency: 2640 nM (active)
[11]
  Potency: 9350 nM (active)
[12]
  Potency: 2350 nM (active)
[13]
  Potency: 11800 nM (active)
[20]
  Potency: 118 nM (active)
[17]
  Z-AUC: -0.375 (inactive)
[17]; [24]
  Z-AUC: -0.266
[17]; measured here: PEO4 Z-AUC
  Z-AUC: -0.708

## CC(C)CC(=O)Nc1n[nH]c2c1CN(C(=O)C1CCN(C)CC1)C2(C)C
[1]
  Potency: 1180 nM (active)
[2]
  Potency: 833 nM (active)
[3]
  Potency: 1180 nM (active)
[5]
  Potency: 1320 nM (active)
[6]
  Potency: 2090 nM (active)
[18]
  Potency: 4690 nM (active)
[16]
  Potency: 1870 nM (active)
[7]
  Potency: 935 nM (active)
[8]
  Potency: 1660 nM (active)
[9]
  Potency: 1480 nM (active)
[10]
  Potency: 2090 nM (active)
[11]
  Potency: 743 nM (active)
[12]
  Potency: 4180 nM (active)
[13]
  Potency: 2350 nM (active)
[14]
  Potency: 1480 nM (active)
[20]
  Potency: 2350 nM (active)
[17]
  Z-AUC: -0.913 (inactive)
[17]; [24]
  Z-AUC: -0.186
[17]; measured here: PEO4 Z-AUC
  Z-AUC: -0.504

## COc1ccc(F)c(F)c1C(=O)c1cnc(NC2CCN(S(C)(=O)=O)CC2)nc1N
[1]
  Potency: 2350 nM (active)
[2]
  Potency: 1320 nM (active)
[3]
  Potency: 1320 nM (active)
[5]
  Potency: 1320 nM (active)
[6]
  Potency: 1870 nM (active)
[18]
  Potency: 2960 nM (active)
[16]
  Potency: 2640 nM (active)
[7]
  Potency: 1050 nM (active)
[8]
  Potency: 1660 nM (active)
[9]
  Potency: 935 nM (active)
[10]
  Potency: 2090 nM (active)
[11]
  Potency: 743 nM (active)
[12]
  Potency: 2960 nM (active)
[13]
  Potency: 3320 nM (active)
[14]
  Potency: 1480 nM (active)
[20]
  Potency: 3320 nM (active)
[17]
  Potency: 871 nM (active)
[17]; [24]
  Z-AUC: -1.69
[17]; measured here: PEO4 Z-AUC
  Z-AUC: -1.31

## Nc1ncnc2c1c(-c1cccc(OCc3ccccc3)c1)cn2C1CC(CN2CCCC2)C1 (configuration not stated)
[1]
  Potency: 1050 nM (active)
[2]
  Potency: 332 nM (active)
[3]
  Potency: 11800 nM (active)
[5]
  Potency: 7430 nM (active)
[18]
  Potency: 20900 nM (active)
[16]
  Potency: 16600 nM (active)
[7]
  Potency: 5260 nM (active)
[8]
  Potency: 8330 nM (active)
[9]
  Potency: 743 nM (active)
[19]
  Potency: 66.2 nM (active)
[10]
  Potency: 1660 nM (active)
[11]
  Potency: 7430 nM (active)
[12]
  Potency: 2960 nM (active)
[13]
  Potency: 14800 nM (active)
[14]
  Potency: 372 nM (active)
[17]
  Z-AUC: -0.938 (inactive)
[17]; [24]
  Z-AUC: -0.783
[17]; measured here: PEO4 Z-AUC
  Z-AUC: -1.2
